Screening results (PubChem BioAssay)
The list is not random: actives were taken first. Their share in the collection is about 2.2%.
TDP43 rescue – qHTS of TDP-43 Inhibitors. Potency, µM (doses to about 46.1 µM), for the others: top-dose growth rescue (activation), most hits filed as activators. TDP-43 expressing yeast growth rescue, BacTiter-Glo, 24 h. actives 1.8% (n = 410,000); also: % of control where 0% means no effect; nearly all actives have a fitted effect of over 50% in size
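Growth rescue of TDP-43-toxic yeast measured as ATP luminescence (BacTiter-Glo). Cells grown to mid-log in raffinose, induced in galactose at OD600=0.02, exposed to compound 24 hr at 30 deg C.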
aSyn rescue – qHTS of alpha-syn Inhibitors; Yeast expressing alpha-synuclein, growth rescue, BacTiter-Glo, 24 h; Potency, µM (highest dose often 46.1 µM), inactives show at the highest dose growth rescue (activation), hits mostly activators; actives 0.14% (n = 370,000); AID 652106, 2013; also: % of control where 0% means no effect; nearly all actives have a fitted effect of over 65% in size
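Readout is rescue of growth in alpha-synuclein-expressing yeast, so inhibitors of toxicity appear as activators. Growth after 24 hr at 30 deg C in galactose medium is quantified by luminescence.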
Mito fusion yeast – qHTS Assay for Small Molecule Inhibitors of Mitochondrial Division or Activators of Mitochondrial Fusion | S. cerevisiae fusion-defective mutant growth rescue, CellTiterGlo 48 h | Potency, µM (highest dose often 46.1 µM), without a hit: top-dose growth rescue (activation), hits mostly activators | actives 0.23% (n = 320,000) | AID 485298, 2010; also: % of control where 0% means no effect; nearly all actives have a fitted effect of over 45% in size
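Temperature-sensitive fusion-defective S. cerevisiae (e.g. fzo1-1, mgm1-5) were grown with compound in YPEG medium (3% ethanol, 3% glycerol) for 48 hours at 37C. Growth rescue was measured as viability by CellTiterGlo luminescence after 10 minutes at ambient.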
FUS suppressor – qHTS for Suppressors of FUS Proteinopathy: Primary screen using FUS-linked yeast assay. S. cerevisiae FUS-expressing, growth rescue, OD600, 24 h. Potency, µM (highest dose often 76.6 µM), actives largely listed as activators. actives 0.24% (n = 390,000). AID 1347120, 2019;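 also: plate controls were DMSO vehicle for no effect and reference control for full effect; nearly all actives have a fitted effect of over 55% in size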
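Toxicity suppression screen in FUS-yeast. Cells induced with 2% galactose, starting OD 0.005, treated 24hr at 30C with compounds at multiple final concentrations; growth by OD600.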
Abeta rescue – qHTS for compounds that reverse cellular toxicity of Amyloid beta (A-beta) peptide in yeast: Primary Screen | yeast expressing A-beta42, growth rescue, OD600, 48 h; response scale: 0% DMSO, 100% iron-clioquinol control | actives 0.063% (n = 410,000) | Potency, µM (doses to about 46.1 µM), hits mostly activators; also: nearly all actives have a fitted effect of over 55% in size
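Growth rescue measured by 600 nm absorbance after 48 h yeast culture at 30 C with compound. Values normalized between DMSO and an equimolar ferric chloride plus clioquinol control.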
The depositor's hits bear a star; i = inactive; u = inconclusive; x = no result given. Calls follow the shape of the dose curve; as a rule, active = well fitted curve in the direction sought with a large enough effect; inconclusive = small, poorly fitted or top-dose-only effect, or another doubt; inactive = no such curve, though single readings can be large; an effect the other way counts as inactive or inconclusive. Potency is read from the fitted curve at half-maximal effect.

SMILES | TDP43 rescue | aSyn rescue | Mito fusion yeast | FUS suppressor | Abeta rescue
CC(C)(C)c1ccc(NC(=O)c2ccc(=O)[nH]n2)cc1 | 25% | -5% | 7% | i | i
COc1ccc(-c2ccc(C(=O)NCC(C)C)c3occc23)c(C)c1 | 25µM* | 2% | x | i | i
COc1cccc(C(=O)Nc2ccc(-n3nncc3-c3ccccc3)cc2)c1 | 35µM* | x | 1% | u | i
Brc1ccc(CSc2ccc3nnc(-c4cccnc4)n3n2)cc1 | 16µM* | 1% | 0% | i | i
CCc1ccccc1NC(=O)/C(C#N)=C/c1ccc(Sc2ccccc2)o1 | -3% | 2% | 11µM* | i | i
CC(=O)c1sc2nc(C)c3c(c2c1N)CCCC3 | 13µM* | 18µM* | -6% | i | i
CCn1c(CN2c3ccccc3Sc3ccccc32)n[nH]c1=S | 0% | 21% | 24% | i | 16µM*
COc1ccc(/C=N\NC(=S)SCN2C(=O)C3CCC(C)(C2=O)C3(C)C)cc1 (stereo not given) | u | u | x | i | i
CCOc1ccccc1OCCCC(=O)N1CCN(S(=O)(=O)c2ccc(Cl)cc2)CC1 | 14% | 1% | 2% | i | i
COc1cc(OC)c(C(=O)OCN2C(=O)c3ccccc3C2=O)cc1OC | -1% | -8% | 0% | i | i
Cc1ccc(NC(=S)c2ccccc2)cc1 | 11µM* | -2% | 15% | i | i
CC(C)(C)CN1CCN(CCCc2ccccc2)C(CCO)C1 (stereo not given) | -9% | 0% | 2% | i | i
CCCCCCCc1n[nH]c(=S)n1Cc1ccccc1 | 16µM* | 2% | 12% | i | u
O=C(NC(=S)Nc1ccccn1)c1ccc(-c2ccccc2)cc1 | u | 1% | -10% | i | i
Cc1ccc(C)c(NC(=O)C2CCN(c3cc(C)nc4c(-c5ccc(Cl)cc5)c(C)nn34)CC2)c1 | 20% | x | x | i | i
CCn1c2ccccc2c2cc(Nc3cc(C)nc4ncnn34)ccc21 | 16µM* | 9% | 16µM* | i | i
CCC(C)c1ccc(O)c(NC(=S)NC(=O)c2cccs2)c1 (stereo not given) | u | 13µM* | x | i | u
CCOc1ccc(-c2[nH]ncc2Oc2ccccc2OC)c(O)c1 | u | u | u | u | i
Nc1ccc(-c2nc3ncccc3o2)c(Cl)c1 | -3% | 14µM* | 0% | i | i
COc1ccc(/C=C2/C(=O)ON=C2C)cc1Br | -44% | -13% | 11% | i | i
O=C(NC(=S)Nc1ccc(N2CCOCC2)c(Cl)c1)c1cncc(Br)c1 | 20µM* | -8% | -3% | i | i
c1cnc(SCCOc2cccc3ccccc23)nc1 | 11µM* | -5% | 15% | i | i
Cc1cc2oc(C(=O)NCc3ccc4c(c3)OCO4)c(C)c2cc1C | 0% | 3% | 0% | i | i
CCOc1cc(-c2nc(C)c(C(C)=O)n2O)ccc1OCC(=O)Nc1ccc(F)cc1 | 14µM* | -4% | 0% | i | i
CC(=O)c1cccc(NC(=O)c2csc(-n3nc(C)cc3C(F)(F)F)n2)c1 | 13% | -4% | 3% | i | i
